# Laboratory results published in PubChem BioAssay (Tox21).
# Inconclusive results are not listed. A call without a number means that no potency is given here. Unmarked numbers belong to inactive results. Active and inactive are the calls of the source. Calls come from the whole dose curve.
# Test: qHTS assay to identify small molecule agonists of H2AX - cell viability counter screen (AID 1224847); note: nearly all actives have a fitted effect of over 30% in size;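 for activity change, negative = cytotoxicity: wild-type CHO-K1 cells; top concentration of the series differs between compounds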
# Settings: CHO-K1 viability, CellTiter-Glo luminescence, 3 h; series mostly up to 154 µM
# How it was run: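 For this counter screen, overnight-attached CHO-K1 cells received test compounds (15 concentrations, 0.76% DMSO final); 3 hr later at 37C, CellTiter-Glo reagent was added and luminescence recorded after 30 min at room temperature.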
# Potency is the fitted concentration of half-maximal effect.
Compound,Potency,"activity change, negative = cytotoxicity"
CC1=CC[C@H](CC=O)C1(C)C,inactive,
COCC(=O)Nc1c(I)c(C(=O)NCC(O)CO)c(I)c(C(=O)N(C)CC(O)CO)c1I (stereo not drawn),inactive,
COc1ccc(N=Nc2cc(C)c(N=Nc3ccc(S(=O)(=O)O)cc3)cc2OC)cc1,101 µM (active),
NS(=O)(=O)c1cc2c(cc1Cl)NC(C(Cl)Cl)NS2(=O)=O (stereo not drawn),inactive,
C[Si]1(C)N[Si](C)(C)N[Si](C)(C)N1,inactive,
CCC(O)C(C)(C)C (stereo not drawn),inactive,
O=C(O)c1ccccc1C(=O)OCc1ccccc1,inactive,
C=CCOCC(O)CCl (stereo not drawn),inactive,
CCC1Nc2cc(Cl)c(S(N)(=O)=O)cc2S(=O)(=O)N1 (stereo not drawn),inactive,
FC(F)(F)/C(=N\OCC1OCCO1)c1ccc(Cl)cc1,inactive,
C1=C\CC/C=C\CC/1,inactive,
CCCCCCCCCCCCC1CO1 (stereo not drawn),inactive,
Nc1ccc(/C=C/c2ccc(N)cc2S(=O)(=O)O)c(S(=O)(=O)O)c1,,3.7% [at 0.582 µM]
O=S1(=O)CCCC1,inactive,
CC(=O)OC(C)c1ccccc1 (stereo not drawn),inactive,
O=C(Nc1cccc(C2=NCCN2)c1)Nc1cccc(C2=NCCN2)c1,,4.49% [at 31.6 µM]
CCOC(=O)CCCCCCCCC(=O)OCC,inactive,
OC(CCN1CCCCC1)(c1ccccc1)c1ccccc1,inactive,
CCCO,inactive,
CC(=O)N1CCN(c2ccc(O)cc2)CC1,inactive,
C/C=C(\C)C(=O)OCC/C=C\CC,inactive,
Cc1ccc(C(=O)C(=O)O)cc1C,inactive,
CC1=NN(c2ccc(S(=O)(=O)O)cc2)C(=O)C1N=Nc1ccccc1 (stereo not drawn),inactive,
